Four compounds from PubChem BioAssay (NCI) can be followed below.

Some test systems named below: HCT-15 colon; HT29 colon; SNB-19 CNS; U251 CNS; PC-3 prostate; SK-MEL-5 melanoma; UACC-62 melanoma; LOX IMVI melanoma.
Test in all cases: NCI-60 one-dose screen, 48 h (100 = growth as untreated, 0 = no growth, -100 = all killed)
In a further test the test system is SNB-75 CNS. How it is done: Growth inhibition of the SNB-75 human tumor cell line is measured as a screen for anti-cancer activity. Cells are grown in 96 well plates and exposed to the test compound for 48 hours. Compounds are tested at a single concentration, which is 10^-5 M for most compounds. The reported endpoint is percent growth (GI% or GIPRCNT), where numbers from 0 - 100% represent growth inhibition, and numbers from -100% - 0 represent cell death. For example, a value of 40 represents 60% growth inhibition. A value of 0 means no net growth occurred over the course of the experiment. A value of -40 indicates 40% of cells at the beginning of the experiment died by the end of the experiment. A value of -100 means all cells are dead at the end of the experiment.
NCI-60 Human Tumor Cell Lines Screen was performed using the standard one-dose NCI protocol, which is described in more detail at https://dtp.cancer.gov/discovery_development/nci-60/default.htm.
Compounds with GIPRCNT values below 10 were considered active. Activity score was based on GIPRCNT using the following formula: […]
Score is 0 for GIPRCNT values of 100 or above, 50 for GIPRCNT values of 0, and 100 for GIPRCNT values of -100.

The test system of another test is SK-MEL-28 melanoma. The conditions noted are these: 10 µM.

“And” between values parts separate entries of the source, which are not always exact repeats. Equal values may be shown once. Compounds without any hit were thinned out: in the full panel of roughly 83,000, 20% have a hit.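 Compound tested at a single concentration for 48 hours in 96-well plates; a percent growth value below 10 was scored as active.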 The source made the active and inactive calls.

Regarding `CN(Cc1cnc2nc(N)nc(N)c2n1)c1ccc(C(=O)N[C@@H](CCC(=O)O)C(=O)O)cc1`, the growth in the test on HCT-15 colon (2.5 µM) was 28.5% (inactive); in the test on HCT-15 colon (10 µM) it was 36% (inactive); with HT29 colon (2.5 µM), 29% (inactive); in the test on HT29 colon (10 µM) it was 25.9% (inactive); with SNB-75 CNS (2.5 µM), 73.8% (inactive); in the test on SNB-75 CNS (10 µM) it was 66% (inactive). Further, the growth is 33.9% (inactive) with SNB-19 CNS (2.5 µM); 29.5% (inactive) in the test on SNB-19 CNS (10 µM); 34.1% (inactive) in the test on U251 CNS (2.5 µM); 38.3% (inactive) in the test on U251 CNS (10 µM); 33.8% (inactive) with PC-3 prostate (2.5 µM); 37% (inactive) in the test with PC-3 prostate (10 µM). Moreover, the growth in the test on SK-MEL-5 melanoma (2.5 µM) was 20% (inactive); with SK-MEL-5 melanoma (10 µM) it was 3.31% (active); with UACC-62 melanoma (2.5 µM), 24.5% (inactive); in the test with UACC-62 melanoma (10 µM), 16.8% (inactive); in the test with LOX IMVI melanoma (2.5 µM) it was 14.3% (inactive); in the test on LOX IMVI melanoma (10 µM), 16.3% (inactive).

Take `COc1ccc2sc3cccc(NCCN(C)C)c3c(=O)c2c1`: the growth in the test with HCT-15 colon (10 µM) is 32.2% (inactive) and -29.5% (active); with HT29 colon (10 µM), 5.38% (active) and -36.9% (active); in the test with SNB-75 CNS (10 µM) it was 51.8% (inactive) and -6.29% (active); with SNB-19 CNS (10 µM), 63.9% (inactive) and 13.6% (inactive); in the test on U251 CNS (10 µM) it was -18.1% (active); with PC-3 prostate (10 µM) it was 34.2% (inactive) and 21.1% (inactive). The growth is 65.1% (inactive) and -98.2% (active) in the test with SK-MEL-5 melanoma (10 µM); 64.4% (inactive) and -96.3% (active) in the test with UACC-62 melanoma (10 µM); 17.1% (inactive) and -91% (active) in the test with LOX IMVI melanoma (10 µM); 85.8% (inactive) and -80.8% (active) with SK-MEL-28 melanoma.

As for `CC/C(=C(\c1ccccc1)c1ccc(OCCN(C)C)cc1)c1ccccc1`, the growth in the test with HCT-15 colon (10 µM) is 7.63% (active); with HCT-15 colon (12.5 µM), -65% (active); with HT29 colon (10 µM) it was -11.2% (active); in the test on HT29 colon (12.5 µM), -66.6% (active); with SNB-75 CNS (10 µM), 39.9% (inactive); with SNB-75 CNS (12.5 µM), -4.48% (active). The growth was 52.6% (inactive) in the test with SNB-19 CNS (10 µM); 1.19% (active) in the test on SNB-19 CNS (12.5 µM); 4.8% (active) in the test with U251 CNS (10 µM); -84.3% (active) in the test on U251 CNS (12.5 µM); 34.4% (inactive) in the test with PC-3 prostate (10 µM); -30.7% (active) in the test with PC-3 prostate (12.5 µM). The growth is -95.2% (active) in the test with SK-MEL-5 melanoma (10 µM); -94.3% (active) with SK-MEL-5 melanoma (12.5 µM); -90.5% (active) in the test on UACC-62 melanoma (12.5 µM); -43.9% (active) in the test with LOX IMVI melanoma (10 µM); -99% (active) with LOX IMVI melanoma (12.5 µM); 11.3% (inactive) in the test on SK-MEL-28 melanoma.

With `CC[C@@]1(O)C(=O)OCc2c1cc1n(c2=O)Cc2cc3c(CN(C)C)c(O)ccc3nc2-1`, the growth with HCT-15 colon (10 µM) is 21.2% (inactive) and -10.4% (active); in the test with HT29 colon (10 µM), -15.4% (active) and -22.9% (active); in the test on SNB-75 CNS (10 µM), 2.72% (active) and -62.8% (active); in the test with SNB-19 CNS (10 µM), 16% (inactive) and 10.7% (inactive); in the test on U251 CNS (10 µM) it was -23% (active) and 2.06% (active); with PC-3 prostate (10 µM), -1.74% (active). The growth with SK-MEL-5 melanoma (10 µM) is -85.8% (active) and -77.4% (active); in the test on UACC-62 melanoma (10 µM), -73.1% (active) and -71.5% (active); in the test with LOX IMVI melanoma (10 µM) it was -14.1% (active) and -34.9% (active); in the test on SK-MEL-28 melanoma, 19.5% (inactive).
